In test [1] the test system is Human papillomavirus type 1a protein E7 (residues 44-93). Briefly: small molecules binding HPV E7 44-93 – biochemical, small-molecule microarray, residues 44-93, 635 nm fluorescence, primary screen (AID 1108).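 Also: E7 fragment applied at 1 µg/mL in TBST for 1 h at 4 C; score combines spot fluorescence with its signal to noise ratio.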 The conditions noted are these: fluorescence 635 nm, higher = more signal.
Test [2] in a line: hepatitis C replication reporter changes, two-sided – Huh7 cells, luciferase reporter, HCV replication inhibitor project, primary screen (AID 1109).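 Also: huh7 hepatoma cells harbouring a luciferase neomycin HCV replicon reporter; luciferase luminescence as measure of HCV replicon replication; test concentration not given here.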 Conditions: Huh7 HCV replicon luciferase reporter, 48 h; higher = more signal.
Test [3] addresses Left-right determination factor 2 (Homo sapiens) (UniProt O00292). The test is described as follows: small molecules binding LEFTY2 protein – biochemical, small-molecule microarray, 635 nm fluorescence scan, primary screen (AID 1110). The conditions noted are these: higher = more signal.
For test [4], the target named is Calmodulin-1 (Homo sapiens) (UniProt P0DP23). The test is described as follows: small molecules binding calmodulin-1 with EGTA – biochemical, small-molecule microarray, Cy5-labelled CALM1, profiling panel (AID 1111).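 Also: labelled calmodulin applied in Tris saline Tween buffer holding calcium plus EGTA and DTT.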 The conditions noted are these: Cy5-CALM1 binding fluorescence, higher = more signal.
Test [5] shares this target. Briefly: small molecules binding Ca-loaded calmodulin-1 – biochemical, small-molecule microarray, Cy5-labelled CALM1, plus calcium, artefact control for SMM control-protein annotation, profiling panel (AID 1112).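 Also: score merges spot fluorescence with signal to noise from triplicate slides.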 Conditions: Cy5-CALM1 binding fluorescence, higher = more signal.
Test [6] can be described thus: probe aWnt5a binding to arrayed compounds – biochemical, biotinylated probe, 635/667 nm fluorescence, primary screen (AID 1113).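 Also: score merges 667 nm fluorescence intensity with signal-to-noise per printed feature.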 Conditions: small-molecule microarray, higher = more signal.
The nature of test [7]: probe aShh binding to arrayed compounds – biochemical, biotinylated probe, 635/667 nm fluorescence, primary screen (AID 1114).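 Also: probe is biotin-labelled aShh protein from a stem cell growth factor screen; measures binding of labelled protein to compounds printed on the slide; score merges feature fluorescence at 667 nm with signal-to-noise.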 Conditions: small-molecule microarray, higher = more signal.
The nature of test [8]: probe aNog binding to arrayed compounds – biochemical, biotinylated probe, 635/667 nm fluorescence, primary screen (AID 1115).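 Also: probe is biotinylated aNog protein used at 0.15 µg/mL for 1 h at 4 C; z-score combines 667 nm fluorescence of each spot with its signal to noise.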 Conditions: small-molecule microarray, higher = more signal.
The target of test [9] is Torsin-1A-interacting protein 1 (Homo sapiens) (UniProt Q5JTV8). The test is described as follows: compound microarray binding of lysate hLAP1 – cell lysate, small-molecule microarray, COS7 lysate, 635/667 nm fluorescence, primary screen (AID 1116). Conditions: 635 nm fluorescence, higher = more signal.
Torsin-1A-interacting protein 1 (Homo sapiens), sequence (Q5JTV8 whole entry, looked up): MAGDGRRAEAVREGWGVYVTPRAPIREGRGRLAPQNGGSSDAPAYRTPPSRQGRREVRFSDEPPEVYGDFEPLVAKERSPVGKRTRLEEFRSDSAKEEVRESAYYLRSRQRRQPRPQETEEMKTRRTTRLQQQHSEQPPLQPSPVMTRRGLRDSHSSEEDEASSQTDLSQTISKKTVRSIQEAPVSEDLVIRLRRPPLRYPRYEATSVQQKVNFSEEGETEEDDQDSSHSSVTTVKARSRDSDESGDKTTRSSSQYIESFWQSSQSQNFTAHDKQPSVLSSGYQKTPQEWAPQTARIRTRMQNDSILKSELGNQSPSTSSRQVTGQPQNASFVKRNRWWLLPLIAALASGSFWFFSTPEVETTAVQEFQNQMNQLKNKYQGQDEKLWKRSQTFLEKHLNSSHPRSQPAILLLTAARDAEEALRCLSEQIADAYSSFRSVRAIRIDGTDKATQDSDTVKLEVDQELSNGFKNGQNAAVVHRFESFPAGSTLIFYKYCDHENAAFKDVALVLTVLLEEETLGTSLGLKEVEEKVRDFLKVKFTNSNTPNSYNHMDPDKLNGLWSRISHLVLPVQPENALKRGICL
Test [10] concerns the target Alpha-bungarotoxin (Bungarus multicinctus) (UniProt P60615). The test is described as follows: compounds binding labelled alpha-BTX control protein – biochemical, small-molecule microarray, Alexa647 label, 635/667 nm fluorescence, artefact control for SMM control protein annotation, profiling panel (AID 1117). Conditions: alpha-BTX-A647 binding fluorescence, higher = more signal.

The target in another test is Albumin (Bos taurus) (UniProt P02769). Briefly: compounds binding labelled BSA control protein – biochemical, small-molecule microarray, Alexa647 label, 635/667 nm fluorescence, artefact control for SMM control protein annotation, profiling panel (AID 1118).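 Also: score merges 667 nm emission intensity and signal-to-noise per printed compound spot.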 The conditions noted are these: BSA-A647 binding, fluorescence 635 nm, higher = more signal.
Albumin (Bos taurus), sequence (P02769 whole entry, looked up): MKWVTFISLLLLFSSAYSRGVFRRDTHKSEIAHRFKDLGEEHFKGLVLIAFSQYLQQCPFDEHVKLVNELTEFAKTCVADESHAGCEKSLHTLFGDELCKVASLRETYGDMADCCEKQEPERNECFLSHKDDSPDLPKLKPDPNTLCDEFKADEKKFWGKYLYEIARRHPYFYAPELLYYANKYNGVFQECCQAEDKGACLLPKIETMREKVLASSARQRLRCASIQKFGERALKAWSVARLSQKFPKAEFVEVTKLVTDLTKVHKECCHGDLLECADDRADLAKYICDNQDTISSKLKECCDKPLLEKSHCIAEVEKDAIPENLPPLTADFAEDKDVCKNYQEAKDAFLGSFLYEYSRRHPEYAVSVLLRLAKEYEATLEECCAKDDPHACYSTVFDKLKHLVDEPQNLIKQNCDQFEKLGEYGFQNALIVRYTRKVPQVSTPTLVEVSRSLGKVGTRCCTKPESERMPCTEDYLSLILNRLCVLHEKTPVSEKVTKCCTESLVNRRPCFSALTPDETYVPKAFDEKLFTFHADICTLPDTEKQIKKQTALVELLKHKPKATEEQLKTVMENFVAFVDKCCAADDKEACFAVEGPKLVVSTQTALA
The nature of test [11]: probe aXIP binding to arrayed compounds – biochemical, NeuroSMM set, 635/667 nm fluorescence, primary screen (AID 1119).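 Also: probe is the protein aXip251-270 applied at 1 µg/mL to compound-printed slides; binding of probe to printed compounds measured as 667 nm fluorescence plus signal to noise.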 Conditions: small-molecule microarray, higher = more signal, called active from +8 up or from −8 down.
A short description of test [12]: probe aNOTCH3 binding on compound microarray – biochemical, small-molecule microarray, 635/667 nm fluorescence, primary screen (AID 1120).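 Also: probe is a biotin-tagged antibody raised against NOTCH3 rather than NOTCH3 protein; score merges spot fluorescence near 667 nm with spot signal to noise.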 The conditions noted are these: higher = more signal.
Test [13] in a line: probe aNOTCH2 binding on compound microarray – biochemical, small-molecule microarray, 635/667 nm fluorescence, primary screen (AID 1121).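 Also: score merges feature fluorescence read at 667 nm with its signal to noise.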 Conditions: higher = more signal.
For test [14], the target named is Carbonic anhydrase 2 (Homo sapiens) (UniProt P00918). The test is described as follows: compounds binding carbonic anhydrase 2 – biochemical, small-molecule microarray, Alexa647-labelled CAII, profiling panel (AID 1122). The conditions noted are these: CAII-A647 binding fluorescence, higher = more signal.
Test [15] in a line: COS7 lysate on small-molecule microarray, probe aHis, 635 nm (AID 1123).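 Also: z-score combines 667nm fluorescence intensity with signal-to-noise per printed compound spot.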 The conditions noted are these: COS7 cell lysate, fluorescence, higher = more signal.
Test [16] is described as follows: probe aLAP1 signal on lysate-treated microarray – cell lysate, small-molecule microarray, COS7 lysate, primary screen (AID 1124).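 Also: lysate comes from COS7 cells expressing LAP1 and is applied at 0.3 µg/mL; score merges spot fluorescence near 667 nm with signal-to-noise over triplicate slides.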 The conditions noted are these: probe aLAP1, fluorescence, higher = more signal.
The subject of the next test is Sam68 (KHDRBS1). The test is described as follows: compounds binding KHDRBS1 protein – biochemical, small-molecule microarray, 635 nm fluorescence, primary screen (AID 1125).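 Also: score merges 667 nm channel intensity with signal to noise over triplicate slides.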 The conditions noted are these: higher = more signal.
In test [17] the test system is Chordin-like protein 2 (CHRDL2). The test is described as follows: compounds binding chordin-like 2 – biochemical, small-molecule microarray, 635 nm fluorescence, primary screen (AID 1126).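 Also: printed compound slides probed with Chrdl2 protein at 4 µg/mL for 1 h at 4 C; score merges 667 nm emission intensity with signal to noise over three replicate slides.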 Conditions: fluorescence 635 nm, higher = more signal.
For test [18], the target named is Concanavalin-A (Canavalia ensiformis) (UniProt P02866). Briefly: compounds binding concanavalin A lectin – biochemical, small-molecule microarray, Alexa647 label, 635 nm, artefact control for SMM control protein annotation, primary screen (AID 1127).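 Also: z combines 667 nm emission intensity with signal-to-noise across three replicate slides.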 The conditions noted are these: ConA-A647 binding fluorescence, higher = more signal.
Concanavalin-A (Canavalia ensiformis), sequence (P02866 whole entry, looked up): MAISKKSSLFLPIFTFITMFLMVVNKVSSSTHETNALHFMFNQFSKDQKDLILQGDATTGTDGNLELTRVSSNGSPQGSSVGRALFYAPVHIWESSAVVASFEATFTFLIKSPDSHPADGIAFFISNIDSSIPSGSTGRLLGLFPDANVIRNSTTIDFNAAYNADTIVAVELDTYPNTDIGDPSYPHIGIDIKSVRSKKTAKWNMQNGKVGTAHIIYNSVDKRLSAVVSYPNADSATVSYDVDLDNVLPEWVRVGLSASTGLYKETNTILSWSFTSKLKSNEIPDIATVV

Data on five molecules can be found in PubChem BioAssay.

Calls of active or inactive are those of the source.

Alpha-bungarotoxin (Bungarus multicinctus), sequence (P60615 whole entry, looked up): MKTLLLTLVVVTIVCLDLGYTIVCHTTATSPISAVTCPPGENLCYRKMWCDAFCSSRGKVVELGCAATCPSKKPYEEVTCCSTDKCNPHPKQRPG
Left-right determination factor 2 (Homo sapiens), sequence (O00292 whole entry, looked up): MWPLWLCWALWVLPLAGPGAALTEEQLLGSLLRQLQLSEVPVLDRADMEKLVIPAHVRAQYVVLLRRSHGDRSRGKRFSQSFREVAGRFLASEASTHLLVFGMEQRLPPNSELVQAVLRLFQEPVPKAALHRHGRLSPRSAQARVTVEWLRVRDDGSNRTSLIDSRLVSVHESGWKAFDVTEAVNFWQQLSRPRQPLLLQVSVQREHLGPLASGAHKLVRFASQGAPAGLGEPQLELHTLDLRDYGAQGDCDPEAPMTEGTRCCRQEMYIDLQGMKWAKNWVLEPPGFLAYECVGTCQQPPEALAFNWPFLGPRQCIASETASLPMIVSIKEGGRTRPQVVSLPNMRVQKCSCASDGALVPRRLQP

In the case of `C=C(COC)/C(=C/C[C@H](OC(=O)c1ccncc1)c1cccc(OCCO)c1)c1cnc2ccccc2c1`, the composite z-score in test [1] was -0.378; in test [3], 0.791; in [4], 0.697; in [5], -0.64; in test [6] it was -0.0944; in test [7], 0.235. In addition, the composite z-score is -0.145 in test [8]; 0.756 in test [9]; 3.02 in test [10]; 0.671 in the test with Albumin (Bos taurus); 0.279 in [12]; -0.0681 in test [13]. The composite z-score in [14] was 0.855; in [15], 1.21; in [16], 0.444; in the test on Sam68 (KHDRBS1) it was 1.3; in [17] it was 1.23; in test [18], 1.09. Also, the z-score in test [2] is -1.56. For the same molecule, the composite Z-score in test [11] is 1.56 (inactive).

For the molecule `COc1cccc(C[C@H]2C[C@@H](CO[Si](C(C)C)(C(C)C)C(C)C)N3C(=O)[C@@]4(C(C)=O)O[C@@]23[C@@H]2C(=O)N(C)C(=O)[C@@H]24)c1`, the composite z-score is 1.04 in [1]; 0.901 in test [3]; 0.05 in [4]; -0.587 in test [5]; -0.0364 in test [6]; 0.131 in test [7]. For the same molecule, the composite z-score in test [8] is 0.0974; in [9], 0.272; in test [10], -0.378; with Albumin (Bos taurus) it was 0.166; in test [12], -0.231; in [13] it was -0.118. For the same molecule, the composite z-score in test [14] is 0.0137; in test [15] it was 0.332; in [16], -0.316; in the test with Sam68 (KHDRBS1), 0.984; in test [17], 0.908; in test [18], 0.117. The molecule also registered a z-score in test [2] of -2.81. In addition, the composite Z-score in test [11] is 0.544 (inactive).

On to `CCN(CC)c1ccc(N2CC=CC34O[C@@H]5C=CCOC(=O)[C@@H]5[C@H]3C(=O)N(CCCO)[C@@H]4C2=O)cc1` (stereo not given in full), for which the composite z-score in [1] was 0.295; in [3] it was -0.934; in test [4], -1; in test [5], 0.319; in [6] it was -0.124; in [7], 0.258. Also, the composite z-score is 0.223 in [8]; 0.0016 in test [9]; -1.57 in [10]; -0.997 with Albumin (Bos taurus); -0.0971 in [12]; -0.14 in test [13]. Further, the composite z-score is 0.862 in test [14]; 1.4 in test [15]; -0.39 in [16]; 0.425 with Sam68 (KHDRBS1); -0.773 in [17]; -1.74 in test [18]. In test [2], this molecule had a z-score of -0.427. The composite Z-score in test [11] is 0.547 (inactive).

As for `C=CC[C@]1(C(=O)NCCCOC)N=C(c2ccc(OCCCO)cc2)O[C@H]1c1ccccc1`, the composite z-score in [1] is 1.44; in [3] it was -0.916; in test [4] it was 0.287; in test [5], -0.484; in [6] it was 0.108; in test [7], -0.0626. The composite z-score in [8] was 0.328; in [9], 1.03; in [10], -0.0901; with Albumin (Bos taurus), 0.812; in [12], 0.0522; in test [13], -0.131. Moreover, the composite z-score is 0.783 in test [14]; 2.66 in [15]; 0.648 in test [16]; 1.07 in the test with Sam68 (KHDRBS1); -1.08 in test [17]; 0.335 in [18]. Moreover, the z-score in [2] was -1.53. The composite Z-score in test [11] was -0.397 (inactive).

Take `C[N+](C)(C)CCCCCCNC(=O)[C@@H]1C[C@@H]2C(=O)N[C@@H](Cc3ccccc3)C(=O)N2[C@@H]1c1ccc(O)cc1`: the composite z-score in test [1] is 1.32; in [3], 1.27; in [4], -0.193; in test [5], -0.927; in test [6], -0.0236; in test [7], -0.156. Besides, the composite z-score was 0.0498 in test [8]; 1.41 in [9]; 1.54 in test [10]; 0.454 in the test with Albumin (Bos taurus); 0.325 in [12]; -0.126 in test [13]. Besides, the composite z-score in test [14] is 0.524; in [15] it was 0.955; in [16], 0.385; in the test with Sam68 (KHDRBS1) it was 1.29; in test [17], 1.39; in test [18], 1.12. In test [2], this molecule showed a z-score of 0.389. Further, the composite Z-score in test [11] is 0.609 (inactive).
